Data as given in the supplement of paper PMC4371806.
Whole data set: some 2,300 compounds, median “plate-normalized OD600 growth (mean of duplicates)” near 0.29, cut for the lowest 2% near 0.22. This is one part of a sample in which the lowest values are shown more often than they occur.

Test system: Escherichia coli BW25113
Assay: plate-normalized OD600 growth (mean of duplicates) (OD600 (normalized)); higher = more growth (less inhibition)
Conditions: 10 µM
Description: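 E. coli BW25113 in LB (100 µl, 96-well, no shaking) was exposed to 10 µM of each compound from a ~30,000-member library and grown at 37°C for 24 h or 15°C for 48 h, in duplicate. Growth was read as OD600 and the duplicate ODs were normalized across screening plates to correct plate-to-plate variation. Hits were >3σ below the mean OD600 at 15°C and <2σ below the mean at 37°C.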

Row | Structure (SMILES) | plate-normalized OD600 growth (temperature: 15°C, 48 h) | plate-normalized OD600 growth (temperature: 37°C, 24 h)
1 | CSc1ccc(/C=C2\N=C(c3ccccc3)N(c3ccc(C(=O)Nc4ccc(Br)cc4)cc3)C2=O)cc1 | 0.257 | 0.649
2 | Cc1onc(-c2ccccc2Cl)c1C(=O)Nc1ccc(S(=O)(=O)Nc2nccs2)cc1 | 0.246 | 0.614
3 | Cc1oc(CC(C)C)cc1C(=O)Nc1cccc(C(=O)O)c1 | 0.255 | 0.643
4 | N/C(=N/OC(=O)c1ccccc1)c1ccc(-c2csnn2)cc1 | 0.252 | 0.6
5 | O=C1CC(NCc2ccco2)C(=O)N1c1ccc(OC(F)(F)Cl)cc1 (stereo not given) | 0.268 | 0.642
6 | N#CC1=C2N=C(N)c3c(sc4c3CCCC4)N2C2=C(C(=O)CCC2)C1c1cccnc1 (stereo not given) | 0.246 | 0.624
7 | COc1ccc(OC)c(NC(=O)c2ccc(N3C(=O)/C(=C/c4ccc(Cl)cc4)N=C3c3ccccc3)cc2)c1 | 0.216 | 0.634
8 | C=CCn1c(Sc2ncc([N+](=O)[O-])s2)n[nH]c1=O | 0.181 | 0.588
9 | NNC(=O)c1cnn(-c2ccc(Cl)cc2)c1C(F)(F)F | 0.253 | 0.627
10 | COc1ccc(NC(=O)/C=C/c2cccc(Oc3ccccc3)c2)cc1 | 0.245 | 0.633
11 | Cc1nnn(-c2nonc2N)c1C(=O)NNC(=O)c1ccc(Cl)c(Cl)c1 | 0.243 | 0.606
12 | Cc1cc(C)c(C(=O)CSc2nc3ccccc3[nH]2)c(C)c1 | 0.213 | 0.626
13 | COc1ccccc1N=C(N)SCc1ccccc1 | 0.236 | 0.606
14 | CCCCOc1cccc(NC(=O)CCSc2nccn2C)c1 | 0.25 | 0.643
15 | CC1(O)N(CCN)C(=O)OC12CCCCC2 (stereo not given) | 0.269 | 0.626
16 | c1ccc(-c2cc3c(nn2)CCc2nonc2-3)cc1 | 0.27 | 0.648
17 | C=CCn1c2ccccc2c2nnc(SCC(=O)Nc3ncccn3)nc21 | 0.245 | 0.599
18 | COc1cc(S(=O)(=O)N2CCN(c3c(C)cccc3C)CC2)c(OC)cc1Cl | 0.253 | 0.617
19 | C/C(=N/OC(=O)c1ccc(Cl)cc1)c1ccc(F)cc1 | 0.236 | 0.601
20 | O=C(O)CCCN1C(=O)C(=O)C(=C(O)c2ccccc2)C1c1ccc(Br)cc1 (stereo not given) | 0.226 | 0.646
21 | COc1cc2c(cc1OC)C(C)N(S(=O)(=O)c1cn(C)c(C)n1)CC2 (stereo not given) | 0.245 | 0.611
22 | CCOC(=O)c1c(N)oc2c(-c3ccc(C)c(Cl)c3)c3c(C(=O)OCC)c(N)oc3cc12 | 0.218 | 0.622
23 | Cc1c(Br)sc2ccc(Cl)cc12 | 0.247 | 0.612
24 | Cc1ccc(N(C)C(=S)Nc2ccc3nc[nH]c(=O)c3c2)cc1C | 0.237 | 0.625

Row | Structure (SMILES) | plate-normalized OD600 growth (temperature: 15°C, 48 h) | plate-normalized OD600 growth (temperature: 37°C, 24 h)
25 | O=c1[nH]nc(-c2ccc(N3CCN(CCO)CC3)c([N+](=O)[O-])c2)c2ccccc12 | 0.242 | 0.616
26 | COc1cc(Cl)c(Cl)cc1Cl | 0.251 | 0.604
27 | CCOC(=O)C(=CNNC(=O)c1ccccc1-n1cccc1)C(=O)OCC | 0.213 | 0.618
28 | NC1=Nc2nc(Nc3ccccc3)sc2/C(=C/c2ccc(O)cc2)N1 | 0.248 | 0.628
29 | CCN(CC)C(=O)NC(=O)c1c(C)cc(Cl)nc1Cl | 0.243 | 0.63
30 | N#CCS(=O)(=O)c1cccs1 | 0.217 | 0.626
31 | CCOC(=O)C(=CNNc1ccnc2cc(Cl)ccc12)C(=O)OCC | 0.26 | 0.616
32 | N#Cc1cc(I)c(C#N)c(I)c1 | 0.198 | 0.616
33 | CC(C)(C)OC(=O)NC(Cc1ccc(OCc2ccccc2)cc1)C(=O)O (stereo not given) | 0.26 | 0.615
34 | COc1c(Cl)cnc(Cl)c1C(N)=O | 0.265 | 0.636
35 | COc1ccc(/C(C)=N\NC2=NCCCN2)cc1 | 0.214 | 0.597
36 | COc1ccc(CNCC2COc3ccccc3O2)cc1OC (stereo not given) | 0.26 | 0.638
37 | O=C(O)c1ccc(Br)c(NC(=O)C2C3C=CC(C3)C2C(=O)O)c1 (stereo not given) | 0.248 | 0.604
38 | CC(=O)C1C(=O)CC(C)(O)C(C(C)=O)C1c1ccc(Br)cc1 (stereo not given) | 0.25 | 0.616
39 | CSCCC(NC(=O)c1ccccc1)C(=O)OCC(=O)Nc1ccccc1C#N (stereo not given) | 0.236 | 0.619
40 | CC(=O)c1cnn(-c2ccccc2)c1C | 0.259 | 0.623
41 | Cc1cc(NC(=NS(=O)(=O)c2ccc(Br)cc2)c2ccccc2)cc(C)c1O | 0.251 | 0.652
42 | O=C(COc1ccc(C(F)(F)F)cc1[N+](=O)[O-])Nc1cccc(C(F)(F)F)c1 | 0.264 | 0.633
43 | c1ccc2c(c1)OCCCOc1ccccc1OCCCO2 | 0.251 | 0.607
44 | COC(=O)C1=NN(c2ccccc2Cl)C2(S1)c1ccccc1C(C)=NN2c1ccccc1 (stereo not given) | 0.234 | 0.641
45 | CCC(C)(C)C1CCc2sc3nc[nH]c(=O)c3c2C1 (stereo not given) | 0.248 | 0.626
46 | COc1ccc(Nc2nc(Cl)nc(NCCC3=CCCCC3)n2)cc1 | 0.257 | 0.602
47 | O=C(/C=C/c1cccs1)C(C(=O)c1ccccc1)=C1SCCCCS1 | 0.244 | 0.615
48 | Cc1cc(=O)oc2n[nH]c(-c3ccccc3)c12 | 0.258 | 0.64

Row | Structure (SMILES) | plate-normalized OD600 growth (temperature: 15°C, 48 h) | plate-normalized OD600 growth (temperature: 37°C, 24 h)
49 | c1ccc(OCCOc2ccccn2)nc1 | 0.25 | 0.612
50 | NC(N)=NC(N)=Nc1ccccc1C(F)(F)F | 0.243 | 0.604
51 | O=c1[nH]c(-c2cn[nH]c2-c2ccc(F)cc2)nc2sc3c(c12)CCCC3 | 0.237 | 0.637
52 | COc1cc(NC(=O)CCN2CCC(C)CC2)cc(OC)c1 | 0.217 | 0.647
53 | CC(=O)N(CC(=O)Nc1ccc(C)cc1)c1ccccc1 | 0.214 | 0.646
54 | O=C(NCc1csc(-c2cccs2)n1)C1=Cc2ccccc2OC1 | 0.243 | 0.593
55 | O=C(O)c1cccc(S(=O)(=O)Nc2ccc(Cl)cc2)c1 | 0.257 | 0.625
56 | O=C(NC(=S)Nc1ccc(Cc2ccncc2)cc1)c1cccc2ccccc12 | 0.259 | 0.614
57 | COCc1cc(C)c2c(n1)sc1c2nc(C)n2c3ccccc3nc12 | 0.244 | 0.619
58 | CCOc1ccc(-c2[nH]nc3c2C2(C(=O)Nc4ccc(C)c(Br)c42)C(C#N)=C(N)O3)cc1 (stereo not given) | 0.245 | 0.6
59 | CC(Oc1ccccc1)C(=O)Nc1ccc(Cl)cc1 (stereo not given) | 0.222 | 0.64
60 | O=C(Nc1nc(-c2ccccc2)cs1)C1CC(O)CN1C(=O)Oc1ccccc1 (stereo not given) | 0.263 | 0.648
61 | N#CCC(=O)N(Cc1ccccc1F)C(=O)NC1CCCCC1 | 0.263 | 0.647
62 | Cc1noc(N)c1C(N)=S | 0.247 | 0.612
63 | CC(C)(C)S(=O)(=O)/C(C#N)=C/N1CCCCC1 | 0.267 | 0.62
64 | CCOc1ccc(C(C)(C)C(=O)Nc2ccc(C(=O)/C=C/c3ccco3)cc2)cc1 | 0.266 | 0.639
65 | Cc1ccc(NC(=O)CCN2CCN(c3ccccc3)CC2)cc1 | 0.26 | 0.612
66 | CCC(=O)Nc1nc2ccc(C)cc2s1 | 0.246 | 0.603
67 | COc1ccc(Nc2nc(N/N=C/c3ccc(-c4cccc(C(=O)O)c4)o3)nc(Nc3ccccc3)n2)cc1 | 0.226 | 0.634
68 | C/C(CC(=O)Nc1ccc(N(C)C)cc1)=N\NC(=O)COc1ccc(C)cc1 | 0.236 | 0.627
69 | O=C1CC2(CCCC2)C(=O)N1CCNc1nccc(C(F)(F)F)n1 | 0.261 | 0.637
70 | COc1ccc(-c2cc(C(F)(F)F)n3nc(C(=O)NC(C)(C)C)c(Cl)c3n2)cc1OC | 0.245 | 0.619
71 | O=C(CC1CCC1)Nc1cc(Cl)ccc1Cl | 0.256 | 0.619
72 | COc1cc(C(=S)N2CCCCC2)ccc1OC(=O)c1ccccc1 | 0.00796 | 0.606

Row | Structure (SMILES) | plate-normalized OD600 growth (temperature: 15°C, 48 h) | plate-normalized OD600 growth (temperature: 37°C, 24 h)
73 | CCN(CC)c1ccc(C2C(C(=O)OC3CCCCC3)=C(C)NC3=C2C(=O)CC(c2ccc(Cl)cc2)C3)cc1 (stereo not given) | 0.238 | 0.614
74 | COc1ccc2[nH]c(C)c(CCNS(=O)(=O)c3cc(Cl)ccc3Cl)c2c1 | 0.249 | 0.606
75 | O=C(O)c1oc(C(=O)O)c(OCc2ccccc2)c1OCc1ccccc1 | 0.263 | 0.637
76 | CC(C)(C)n1ncc(N/N=C/c2ccc(Cl)cc2)c(Cl)c1=O | 0.238 | 0.605
77 | O=C(Oc1ccc(N(C(=O)c2ccccc2)S(=O)(=O)c2cccs2)cc1)c1ccccc1 | 0.225 | 0.622
78 | NS(=O)(=O)c1ccc(CCn2c(-c3ccc(S(=O)(=O)N4CCCC4)cc3)csc2=Nc2cccc(C(F)(F)F)c2)cc1 | 0.257 | 0.65
79 | Cc1sc(NC(=O)c2cc3ccccc3oc2=O)nc1-c1ccc(-c2ccccc2)cc1 | 0.253 | 0.625
80 | COc1ccc(/C=N/NC(=O)COc2ccc(Cl)cc2)cc1I | 0.257 | 0.62
81 | NC(=O)C1CCN(C(=O)c2ccco2)CC1 | 0.25 | 0.628
82 | O=C(Nc1ccc(Cl)cc1Cl)c1cnccn1 | 0.245 | 0.607
83 | O=C(CSc1nc2ccccc2[nH]1)Nc1nc2ccccc2s1 | 0.244 | 0.604
84 | CC(C)(C)NC(=O)c1cc(NC(=O)C(F)(F)F)cc(NC(=O)C(F)(F)F)c1 | 0.234 | 0.605
85 | Cc1cc2c(cc1C)CN(c1ccc(C(=O)N/N=C/c3ccccc3O)cc1)C2 | 0.25 | 0.63
86 | Cc1ccc(C=Nc2ccc(-c3ccc(N=Cc4ccc(C)o4)c(C)c3)cc2C)o1 | 0.224 | 0.622
87 | COc1ccc(C(=O)[C@@H]2[C@@H](c3cccs3)C(C#N)(C#N)[C@H]3C=Cc4ccccc4N23)cc1 | 0.251 | 0.63
88 | N#CC1=C(N)Oc2n[nH]c(-c3cccs3)c2C12C(=O)Nc1ccc([N+](=O)[O-])cc12 (stereo not given) | 0.265 | 0.618
89 | Cc1ccc(NC(=O)c2c3c(nc4ccccc24)CCCC3)cc1 | 0.239 | 0.614
90 | COc1ccc(C2CC(=O)N2C2(C(=O)Nc3c(C)cccc3C)CCCCC2)cc1OC (stereo not given) | 0.24 | 0.605
91 | CCCc1ccc(OCC(=O)NNC(=S)Nc2ccccc2)cc1 | 0.244 | 0.618
92 | COc1ccc(S(=O)(=O)N(Cc2ccccc2)c2ccccc2C(=O)N/N=C(\C)c2ccccc2O)cc1 | 0.259 | 0.618
93 | CCN(CC)c1ccc(NC(=O)c2c(F)cccc2F)c(N(CC)CC)n1 | 0.235 | 0.602
94 | COC(=O)CN1C(=O)C2(C(C#N)=C(N)Oc3n[nH]c(C)c32)c2ccccc21 (stereo not given) | 0.207 | 0.65
95 | COc1cc(O)ccc1/C=N/NC(=O)c1cccc([N+](=O)[O-])c1 | 0.248 | 0.614
